From PubChem BioAssay
Unmarked numbers belong to inactive results. Calls of active or inactive are those of the source. Cut-off read from the data, not from the text of the source, unless noted: active = inhibition above about 42%; inactive = the rest.

How the values were obtained:
[1] = StAR promoter reporter inhibitors, counter-screen for LRH-1 inverse agonist project, cell-based, luminescence, high throughput (AID 651611; in the data active = inhibition above about 28%); settings: StAR promoter luciferase reporter counterscreen, at 3.6 µM, hits give high values
[2] = biological target: Nuclear receptor subfamily 5 group A member 2 (Homo sapiens) (UniProt O00482); assay: LRH-1 (NR5A2) inverse agonists, retest, confirmation, cell-based, luminescence (AID 651613); settings: cell-based LRH-1 luciferase reporter, inverse agonism; at 3.6 µM; hits give high values;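 note: HEK293T cells co-transfected with LRH-1 and StAR promoter luciferase reporter; 0% = vehicle wells and 100% = parental cells lacking receptor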
[3] = biological target: Steroidogenic factor 1 (Homo sapiens) (UniProt Q13285); assay: SF1 (NR5A1) inverse agonists, counter-screen for LRH-1 inverse agonist project, cell-based, luminescence, high throughput (AID 651614; in the data active = inhibition above about 44%;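 note: cells cotransfected with StAR promoter reporter and SF1 expression vector; 0% = vehicle on cells with receptor and 100% = vehicle on cells lacking receptor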); settings: cell-based SF1 luciferase reporter, at 3.6 µM, hits give high values
[4] = VP16 transactivation reporter inhibitors, counter-screen for LRH-1 inverse agonist project, cell-based, luminescence, high throughput (AID 651615; in the data active = inhibition above about 33%); settings: Gal4-VP16 luciferase reporter cells, at 3.6 µM, hits give high values

Steroidogenic factor 1 (Homo sapiens), sequence (Q13285 whole entry, looked up, the tested form may be a part): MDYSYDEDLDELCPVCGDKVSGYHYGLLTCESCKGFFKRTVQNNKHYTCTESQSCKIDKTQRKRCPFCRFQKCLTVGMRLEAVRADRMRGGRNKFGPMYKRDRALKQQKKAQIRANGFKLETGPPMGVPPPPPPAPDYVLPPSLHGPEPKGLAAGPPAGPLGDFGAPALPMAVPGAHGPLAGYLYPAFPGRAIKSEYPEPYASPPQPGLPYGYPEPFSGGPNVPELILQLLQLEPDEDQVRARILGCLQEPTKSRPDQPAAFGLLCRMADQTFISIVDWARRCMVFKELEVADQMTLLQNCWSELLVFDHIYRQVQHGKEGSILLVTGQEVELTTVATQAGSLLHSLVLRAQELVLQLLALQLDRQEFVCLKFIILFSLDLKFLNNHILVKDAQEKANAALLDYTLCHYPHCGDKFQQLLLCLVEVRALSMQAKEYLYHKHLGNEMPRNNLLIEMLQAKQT
Nuclear receptor subfamily 5 group A member 2 (Homo sapiens), sequence (O00482 whole entry, looked up): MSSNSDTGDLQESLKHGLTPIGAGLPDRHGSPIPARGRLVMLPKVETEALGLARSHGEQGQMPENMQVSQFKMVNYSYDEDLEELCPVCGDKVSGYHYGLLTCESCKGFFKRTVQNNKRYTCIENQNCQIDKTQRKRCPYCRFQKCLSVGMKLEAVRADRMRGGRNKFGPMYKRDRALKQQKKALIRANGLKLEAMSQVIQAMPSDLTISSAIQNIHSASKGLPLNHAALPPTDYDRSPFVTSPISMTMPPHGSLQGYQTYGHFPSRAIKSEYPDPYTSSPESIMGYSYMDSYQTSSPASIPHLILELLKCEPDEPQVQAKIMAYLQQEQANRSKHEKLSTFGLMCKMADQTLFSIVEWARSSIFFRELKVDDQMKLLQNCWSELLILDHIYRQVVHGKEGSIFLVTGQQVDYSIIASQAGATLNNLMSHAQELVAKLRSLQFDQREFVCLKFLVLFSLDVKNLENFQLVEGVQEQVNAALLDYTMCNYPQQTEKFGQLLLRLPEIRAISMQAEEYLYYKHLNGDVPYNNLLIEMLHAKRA

Row | Compound | inhibition [1] | inhibition [2] | inhibition [3] | inhibition [4]
1 | Cc1cc2oc(=O)cc(-c3ccccc3)c2c(C)c1-c1ccc(N(C)C)cc1 | 0.45% | 52% (active) | 51.3% (active) | 12.6%
2 | COc1cccc2c1C1COC3C4CC(C(=O)O)C(C(C2)N13)N4C (stereo unspecified) | 29.8% (active) | 45.4% (active) | 72.3% (active) | -10.2%
3 | Cc1cc2ncn(/N=C/c3ccc([N+](=O)[O-])o3)c2cc1C | 17.6% | 69.1% (active) | 68.2% (active) | -19.6%
4 | O=C(NC1CCCC(C(F)(F)F)C1)c1ccc([N+](=O)[O-])o1 (stereo unspecified) | 15.8% | 65.4% (active) | 63% (active) | -1.15%
5 | CC(=O)c1ccc2c(c1)C1C=CCC1C(c1cc3c(cc1Br)OCO3)N2 (stereo unspecified) | 45.6% (active) | 50.3% (active) | 46.1% (active) | 16.9%
6 | Cc1cc(-n2c(C)cc(C(=O)CSc3ncnc4ccccc34)c2C)no1 | 8.06% | 67.2% (active) | 61.3% (active) | 36.9% (active)
7 | CC(NC(=O)CCl)c1ccccc1Br (stereo unspecified) | 23.9% | 60.2% (active) | 57.4% (active) | -27.4%
8 | COC(=O)c1c(NC(=O)c2cccc(N3C(=O)CCC3=O)c2)sc2c1CCN(C(C)=O)C2 | 19.6% | 65.5% (active) | 49.8% (active) | -30.4%
9 | CC(=O)N(/N=C/c1ccc([N+](=O)[O-])o1)c1nc2ccccc2c(=O)n1-c1ccccc1 | 19.4% | 69% (active) | 55.2% (active) | 2.37%
10 | COc1ccc(Br)cc1/C=C/C(=O)c1ccc(NC(C)=O)cc1 | 81.4% (active) | 95% (active) | 94.5% (active) | 85.4% (active)
11 | O=C(NC(NNc1ccc([N+](=O)[O-])cc1)(C(F)(F)F)C(F)(F)F)c1ccccc1Cl | 7.51% | 18.4% | 34.1% | 5.04%
12 | CC(=O)NC(Cc1c[nH]c2ccccc12)C(=O)OCC(=O)Nc1ccc2c(c1)OCO2 (stereo unspecified) | 12.4% | 56.8% (active) | 56.7% (active) | -12.7%
13 | c1ccc(-c2nc(NCC3CCCO3)c3oc4ccccc4c3n2)cc1 (stereo unspecified) | -0.47% | 38.2% | 39.8% | -17.1%
14 | COc1ccc2sc(-c3ccc(N(C)C)cc3)c(C#CCCO)c2c1 | 3.58% | 21.3% | 53.7% (active) | -4.7%
15 | CC(C)CC1(C)NC(=O)N(CC(=O)Nc2ccc3c(c2)OCCO3)C1=O (stereo unspecified) | 16.7% | 54.2% (active) | 53% (active) | 7.91%
16 | CC1SC(C)C(=O)N(CC(=O)Nc2ccc3c(c2)OCO3)C1=O (stereo unspecified) | 8.81% | 49.1% (active) | 36.9% | -7.59%
17 | O=C1CCCN2N=C(SCC(=O)Nc3ccc(Br)cc3)SC2=N1 | -4.32% | 49.1% (active) | 48.8% (active) | -7.91%
18 | CCN1C(=O)c2cccc3c(NC(=O)c4cccc(N5C(=O)CCC5=O)c4)ccc1c23 | 21.9% | 51.3% (active) | 50.1% (active) | -48.1%
19 | COc1ccc(-c2c(C)cc3oc(=O)cc(-c4ccccc4)c3c2C)cc1 | 10.6% | 54.8% (active) | 45.4% (active) | 17.3%
20 | CC(=O)ON=C1C=CC(=C(C#N)c2ccccc2)C=C1 | 50.8% (active) | 79% (active) | 79.4% (active) | 20.2%
21 | Clc1ccccc1-c1nnc2sc(-c3ccc(Br)o3)nn12 | 5.07% | 43.5% (active) | 54.5% (active) | -2.86%
22 | COc1ccc(NS(=O)(=O)c2ccc(-c3coc(C)n3)cc2)cc1OC | 15.6% | 65.6% (active) | 64.7% (active) | 51.4% (active)
23 | Cc1sc2ncnc(NCCc3ccc(S(N)(=O)=O)cc3)c2c1C | 14.7% | 53% (active) | 54.6% (active) | 50% (active)
24 | CC(C)(Oc1ccc(Cl)cc1)C(=O)OCC(=O)NCCc1ccccc1 | 10.5% | 45.2% (active) | 46.8% (active) | 4.06%
